Among the data in PubChem BioAssay (NCI) are growth values, retold here.

Test systems include SK-MEL-2 melanoma; SN12C renal; UO-31 renal; TK-10 renal; ACHN renal; CAKI-1 renal; A498 renal; CCRF-CEM leukemia; MOLT-4 leukemia; SR leukemia; RPMI-8226 leukemia; OVCAR-8 ovarian; OVCAR-5 ovarian; OVCAR-4 ovarian; SK-OV-3 ovarian; IGROV1 ovarian; OVCAR-3 ovarian; HS 578T breast; NCI/ADR-RES ovarian.
Common to all, as to assay: NCI-60 one-dose screen, 48 h (100 = growth as untreated, 0 = no growth, -100 = all killed)
What all share (settings): 10 µM unless noted

Values joined by “and” are separate entries in the source; they are usually repeats but may differ in a detail not shown here. Identical values can stand only once. This is part of a sample that, as a whole, favours compounds with a hit. Of some 83,000 tested, about 20% had one in any assay.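 The test compound was applied at a single concentration to cells in 96-well plates for 48 hours, and percent growth was recorded.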 Active and inactive are the calls of the source. Rule for the calls: active = growth percent below 10; inactive = the rest.

As for `Nc1nnc(-c2cncc(Br)c2)c(-c2c[nH]c3ccc(Cl)cc23)n1`, the growth with SK-MEL-2 melanoma was 111% (inactive); with SN12C renal, 83.2% (inactive); in the test on UO-31 renal it was 41.4% (inactive); in the test on TK-10 renal, 111% (inactive); in the test on ACHN renal, 66.1% (inactive); with CAKI-1 renal, 59.1% (inactive). Also, the growth in the test on A498 renal is 112% (inactive); with CCRF-CEM leukemia, 52.9% (inactive); in the test with MOLT-4 leukemia it was 54.4% (inactive); in the test with SR leukemia, 54.1% (inactive); with RPMI-8226 leukemia it was 48.5% (inactive); in the test with OVCAR-8 ovarian, 89.8% (inactive). Also, the growth is 94.2% (inactive) with OVCAR-5 ovarian; 56.2% (inactive) with OVCAR-4 ovarian; 103% (inactive) with SK-OV-3 ovarian; 68.6% (inactive) in the test on IGROV1 ovarian; 100% (inactive) in the test on OVCAR-3 ovarian; 76.6% (inactive) in the test with HS 578T breast. Further, the growth in the test on NCI/ADR-RES ovarian was 63.5% (inactive).
As to `CS(=O)(=O)Nc1cccc(-n2cnc3cc(-c4ccc(O)cc4)ccc32)c1`, the growth is 27.2% (inactive) with SK-MEL-2 melanoma; 41.1% (inactive) with SN12C renal; 44.3% (inactive) with UO-31 renal; 93% (inactive) with TK-10 renal; 49.7% (inactive) in the test with ACHN renal; 30.6% (inactive) in the test with CAKI-1 renal. The growth in the test with A498 renal was 149% (inactive); in the test on CCRF-CEM leukemia it was 22.2% (inactive); in the test with MOLT-4 leukemia, 24.4% (inactive); in the test on SR leukemia it was 32.1% (inactive); in the test with RPMI-8226 leukemia, 27.2% (inactive); with OVCAR-8 ovarian, 30.8% (inactive). Further, the growth is 56% (inactive) with OVCAR-5 ovarian; 67.1% (inactive) in the test with OVCAR-4 ovarian; 35.6% (inactive) with SK-OV-3 ovarian; 57.7% (inactive) in the test with IGROV1 ovarian; 30.7% (inactive) in the test on OVCAR-3 ovarian; 40.8% (inactive) in the test with HS 578T breast. For the same compound, the growth with NCI/ADR-RES ovarian was 29.8% (inactive).
In the case of `COc1ccc(-c2nnc3c(/C=C/c4ccc(Br)cc4)nc4ccccc4n23)cc1`, the growth in the test on SK-MEL-2 melanoma is 92.9% (inactive); in the test on SN12C renal, -22.7% (active); in the test on UO-31 renal, 41.1% (inactive); in the test on TK-10 renal it was 99.4% (inactive); with ACHN renal, 23% (inactive); in the test with CAKI-1 renal it was 27.8% (inactive). Also, the growth was 92.6% (inactive) in the test with A498 renal; 8.22% (active) in the test on CCRF-CEM leukemia; 1.9% (active) with MOLT-4 leukemia; -19.4% (active) in the test with SR leukemia; 21.2% (inactive) with RPMI-8226 leukemia; 46.1% (inactive) with OVCAR-8 ovarian. Moreover, the growth in the test with OVCAR-5 ovarian was 79.7% (inactive); in the test on OVCAR-4 ovarian, 52.9% (inactive); in the test with SK-OV-3 ovarian it was 112% (inactive); with IGROV1 ovarian, 47.8% (inactive); in the test with OVCAR-3 ovarian it was 15.1% (inactive); in the test on HS 578T breast, 81.6% (inactive). Further, the growth in the test on NCI/ADR-RES ovarian was 67.5% (inactive).
For `CC1=C(C(=O)OCc2ccccc2)C(c2ccc(N(C)C)cc2)n2c(nc3ccccc32)N1` (centres undefined), the growth was 96.5% (inactive) in the test on SK-MEL-2 melanoma; 98.2% (inactive) in the test on SN12C renal; 61.1% (inactive) with UO-31 renal; 99.4% (inactive) in the test on TK-10 renal; 88.5% (inactive) in the test on ACHN renal; 55.6% (inactive) in the test with CAKI-1 renal. Further, the growth is 74.5% (inactive) in the test on A498 renal; 105% (inactive) with CCRF-CEM leukemia; 100% (inactive) in the test on MOLT-4 leukemia; 46% (inactive) with SR leukemia; 81.4% (inactive) in the test with RPMI-8226 leukemia; 95.6% (inactive) in the test on OVCAR-8 ovarian. For the same compound, the growth is 102% (inactive) in the test with OVCAR-5 ovarian; 81.4% (inactive) in the test with OVCAR-4 ovarian; 95.4% (inactive) in the test on SK-OV-3 ovarian; 84% (inactive) in the test on IGROV1 ovarian; 92.6% (inactive) with OVCAR-3 ovarian; 61.7% (inactive) with HS 578T breast. Besides, the growth with NCI/ADR-RES ovarian was 73.2% (inactive).
As for `Clc1ccc(CNc2nc(SCCN3CCOCC3)nc3c2cnn3CC(Cl)c2ccc(Br)cc2)cc1` (centres undefined), the growth was 33.6% (inactive) in the test with SK-MEL-2 melanoma; 42.7% (inactive) in the test with SN12C renal; 28.5% (inactive) with UO-31 renal; 68.7% (inactive) with TK-10 renal; 23.5% (inactive) in the test with ACHN renal; 45% (inactive) in the test on CAKI-1 renal. Besides, the growth is 106% (inactive) in the test on A498 renal; 19.7% (inactive) in the test with CCRF-CEM leukemia; -22.7% (active) in the test with MOLT-4 leukemia; -14.9% (active) with SR leukemia; 1.89% (active) in the test with RPMI-8226 leukemia; 44.3% (inactive) in the test on OVCAR-8 ovarian. For the same compound, the growth with OVCAR-5 ovarian is 75.5% (inactive); with OVCAR-4 ovarian it was 44.6% (inactive); in the test with SK-OV-3 ovarian, 62.5% (inactive); in the test on IGROV1 ovarian, 67.9% (inactive); with OVCAR-3 ovarian it was 56.5% (inactive); with HS 578T breast it was 49.4% (inactive).
As for `N#CC1=C(c2cccs2)Nc2c(c(-c3ccccc3)nn2-c2ccccc2)C12C(=O)Nc1ccc(Br)cc12` (centres undefined), the growth in the test with SK-MEL-2 melanoma is -17.2% (active); with SN12C renal it was -13.7% (active); with UO-31 renal it was 6.38% (active); in the test on TK-10 renal, 12.1% (inactive); in the test with ACHN renal, -11% (active); with CAKI-1 renal, 9.64% (active). Further, the growth in the test on A498 renal is -10.8% (active); in the test with CCRF-CEM leukemia, 1.86% (active); in the test on MOLT-4 leukemia it was -3.33% (active); with SR leukemia, -1.14% (active); with RPMI-8226 leukemia, 2.85% (active); in the test on OVCAR-8 ovarian, -14.6% (active). For the same compound, the growth in the test with OVCAR-5 ovarian is -60.4% (active); in the test on OVCAR-4 ovarian, 0.653% (active); in the test on SK-OV-3 ovarian, -0.147% (active); in the test on IGROV1 ovarian, -7.57% (active); with OVCAR-3 ovarian it was -25.7% (active); with HS 578T breast, -7.18% (active). Moreover, the growth in the test on NCI/ADR-RES ovarian was 10.5% (inactive).
Take `CC(=O)Nc1cccc(-n2c(COc3ccc(I)cc3)nc3ccccc32)c1`: the growth in the test with SK-MEL-2 melanoma was 82.8% (inactive) and 118% (inactive); in the test on UO-31 renal, -67.3% (active) and 90% (inactive); in the test on TK-10 renal, 102% (inactive) and 104% (inactive); in the test with ACHN renal it was -78.2% (active) and 116% (inactive); in the test with CAKI-1 renal, 56.7% (inactive) and 105% (inactive); in the test on A498 renal, 114% (inactive) and 136% (inactive). Also, the growth in the test with CCRF-CEM leukemia was 90.4% (inactive) and 96.2% (inactive); in the test on MOLT-4 leukemia it was 83.6% (inactive) and 102% (inactive); in the test with SR leukemia, 56.2% (inactive) and 104% (inactive); in the test on RPMI-8226 leukemia it was 75.8% (inactive) and 110% (inactive); in the test with OVCAR-8 ovarian, 97.1% (inactive) and 117% (inactive); in the test with OVCAR-5 ovarian it was 103% (inactive) and 113% (inactive). Moreover, the growth was 74.9% (inactive) and 109% (inactive) with OVCAR-4 ovarian; 96.8% (inactive) and 111% (inactive) in the test with SK-OV-3 ovarian; 86.1% (inactive) and 113% (inactive) with IGROV1 ovarian; 88.8% (inactive) and 87.7% (inactive) in the test on OVCAR-3 ovarian; 62.4% (inactive) and 115% (inactive) in the test with HS 578T breast; 76.6% (inactive) and 111% (inactive) with NCI/ADR-RES ovarian.
With `Nc1cc(-c2c[nH]c3ccc(F)cc23)nc2cc(-c3c[nH]c4ccccc34)nn12`, the growth is -16.8% (active) with SK-MEL-2 melanoma; 41.2% (inactive) in the test on SN12C renal; 21.7% (inactive) with UO-31 renal; 17.3% (inactive) with TK-10 renal; 6.95% (active) with ACHN renal; 1.64% (active) in the test with CAKI-1 renal. The growth in the test on A498 renal is 21.8% (inactive); in the test with CCRF-CEM leukemia, -11.6% (active); in the test with MOLT-4 leukemia, -9.73% (active); in the test on SR leukemia it was 15.4% (inactive); with RPMI-8226 leukemia it was -1.51% (active); in the test with OVCAR-5 ovarian, 1.01% (active). Further, the growth with OVCAR-4 ovarian was 47.8% (inactive); in the test with SK-OV-3 ovarian, 18.5% (inactive); in the test on IGROV1 ovarian it was 16.2% (inactive); in the test with OVCAR-3 ovarian, 28.8% (inactive); with HS 578T breast, 20.7% (inactive); in the test on NCI/ADR-RES ovarian, 10.7% (inactive).
